According to PubChem BioAssay AID720518 (National Center for Advancing Translational Sciences (NCATS), 2013):
Records with an inconclusive call do not appear. A call without a number means that no potency is given here. Active and inactive are the calls of the source. Calls come from the whole dose curve.

assay: qHTS for Inhibitors of Cell Surface uPA Generation: Wild-type Protective Antigen (WT-PrAg) Counterscreen for Cherry-picked Compounds; conditions: cells, WT protective antigen toxicity counterscreen; series mostly up to 115 µM

Question: With O=C1CCCC/C1=C\Nc1ccc(S(=O)(=O)Nc2cnc3ccccc3n2)cc1 as the compound, how does the Potency read?
Answer: inactive

Question: For CCn1c2ccccc2c2n[nH]c(=S)nc21, which Potency is on record?
Answer: inactive

Question: With Cc1c([N+](=O)[O-])c2ccc(O)cc2n1-c1ccccc1 as the compound, how does the Potency read?
Answer: inactive

Question: Which Potency does the source give for Cc1ccc(S(=O)(=O)NCC(=O)OC(C)C(=O)NCc2ccc3c(c2)OCO3)cc1 (stereo not drawn) here?
Answer: inactive

Question: For CCc1cc(CC)c(/C=N/NC(N)=O)c(CC)c1, which Potency is on record?
Answer: inactive

Question: For O=C(C1=C[C@H](c2ccccc2)C[C@H](OCCCCO)O1)N1CCN(Cc2ccc3c(c2)OCO3)CC1, which Potency is on record?
Answer: inactive

Question: For O=C(NNC(=O)c1ccc2ccccc2c1)Nc1ccc(F)cc1, which Potency is on record?
Answer: inactive

Question: Which Potency does the source give for Cc1ccc2oc(C(=O)N(Cc3ccc(N(C)C)cc3)C3CCS(=O)(=O)C3)c(C)c2c1 (stereo not drawn) here?
Answer: inactive

Question: With O=C(O)c1ccc(-n2nnnc2SCc2cccc(Br)c2)cc1 as the compound, how does the Potency read?
Answer: inactive

Question: Which Potency does the source give for CCS(=O)c1scc(-c2ccc(Cl)cc2)c1C#N (stereo not drawn) here?
Answer: inactive

Question: For COc1cccc(C(=O)NCc2ccc3[nH]c(C)cc3c2)c1, which Potency is on record?
Answer: inactive

Question: With O=c1[nH]c(=O)n(CCc2ccccc2)c(O)c1C=NC1CC1 as the compound, how does the Potency read?
Answer: inactive

Question: With C=CCN1C=C2C(=O)C(C)(OC(=O)c3cnc4ccccc4n3)C(=O)C=C2C=C1/C=C/COC (stereo not drawn) as the compound, how does the Potency read?
Answer: inactive

Question: For CCN(C(=O)CSc1ncnc2sccc12)c1c(N)n(Cc2ccccc2)c(=O)[nH]c1=O, which Potency is on record?
Answer: inactive

Question: For COc1cc(N/C(N)=N/c2nc(C)cc(C)n2)cc(OC)c1, which Potency is on record?
Answer: inactive

Question: Which Potency does the source give for Cc1ccccc1OCCC(=O)NNC(=O)c1ccccc1F here?
Answer: inactive

Question: With CCCCN(CC)CCNC(=O)c1cc2cc3ccc(Cl)cc3nc2o1 as the compound, how does the Potency read?
Answer: inactive

Question: Which Potency does the source give for CCCOc1ccc(S(=O)(=O)NNC(=O)c2cc3ccccc3o2)cc1 here?
Answer: inactive
